Measurements reported in PubChem BioAssay AID504648 (National Center for Advancing Translational Sciences (NCATS), 2011).
Hit rate of the full screen: of about 390,000 compounds, about 610 (0.16%) were called active. Inconclusive results (about 4%) are left out. Calls follow the shape of the dose curve; as a rule, active = well fitted inhibition curve with a large enough effect; inconclusive = small, poorly fitted or top-dose-only effect, or effect the other way, or another doubt; inactive = no such curve, though single readings can be large or run the other way. The entries come from a sample that favours actives as a whole.

Experiment: Nrf2 qHTS screen for inhibitors: counterscreen for cytotoxicity
Conditions: A549 ARE-Fluc cells, CellTiter-Fluor viability, 18-24 h; series mostly up to 46 µM; activity change, negative = cytotoxicity: at the top concentration
Outline: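 A549 ARE_Fluc cells in 5% FBS OPTI-MEM were exposed to compounds in concentration-response for 18-24 h at 37 deg C. Viability was read by CellTiter-Fluor fluorescence (Ex 405/Em 525) after 30 min, before the luciferase read.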
% is scaled to controls: 0 for no effect and ±100 for the full control effect; potency is read from the fitted curve at half-maximal effect.

SMILES | activity change, negative = cytotoxicity | Potency
CC1(C)CCc2cc(S(=O)(=O)N3CCN(c4nc(-c5cccs5)nc5ccccc45)CC3)ccc2O1 | 0.26% (inactive) | 
C=CCCN(C(Cc1ccccc1)C(=O)OC)S(=O)(=O)c1cc(Br)ccc1Br (configuration not stated) | -0.362% (inactive) | 
CC(=O)NC(c1cccs1)c1cc(Cl)c2cccnc2c1O (configuration not stated) | -15.6% (inactive) | 
COc1ccc(-c2ccc(OC)c(C3C4C=CCC(C)C4C(=O)N3Cc3ccccc3)c2)cc1C (configuration not stated) | 9.58% (inactive) | 
CCN(CC)C(=O)CSc1nc2ccsc2c(=O)n1Cc1ccccc1Cl | -0.0336% (inactive) | 
O=C1Nc2ccc(Br)cc2/C1=N/N=C/C1=C(N2CCOCC2)C(=C\c2ccccc2)/CC1 |  | 18.4 µM (active)
C=C1CCN(C(CC(C)C)C(=O)N2CCOCC2)S(=O)(=O)c2ccccc21 (configuration not stated) | 5.21% (inactive) | 
COc1cccc(C2CC(c3ccccc3)=NN2S(=O)(=O)c2ccccc2)c1OC (configuration not stated) | -2.21% (inactive) | 
COC(=O)c1ccc(OC)c(Cn2c(=O)n(Cc3ccccc3)c(=O)c3c2c2cc(OC)ccc2n3C)c1 | 2.6% (inactive) | 
O=C1CSC2(C(=O)N(Cc3ccccc3)c3ccccc32)N1c1cccc(F)c1 (configuration not stated) | -6.81% (inactive) | 
COc1cc(NS(=O)(=O)c2ccc3c(c2)OCC(C(=O)N2CCCC2)O3)cc(OC)c1 (configuration not stated) | 11.7% (inactive) | 
Cc1ccc(NC(=O)C(Cc2ccccc2)NS(=O)(=O)c2ccc3c(c2)oc(=O)n3C)cc1C (configuration not stated) | -0.129% (inactive) | 
Cc1ccc(S(=O)(=O)NC(C(=O)N2CCOCCOCCOCCOCC2)c2ccccc2)cc1 (configuration not stated) | -3.7% (inactive) | 
COc1ccc(C2Nc3ccccc3C(=O)N2Cc2ccco2)cc1COc1cccc(NC(C)=O)c1 (configuration not stated) | -11.8% (inactive) | 
O=C(NCC1CC1)C1(C(F)(F)F)C/C(=C\CCO)CCCO1 (configuration not stated) | 0.0644% (inactive) | 
C/C(=N\NC(=O)Cc1ccc(Cl)cc1)c1ccccn1 |  | 2.31 µM (active)
COc1cc(OC)c2ccc(=O)oc2c1C(CCN1CCN(c2ccccc2)CC1)c1ccc2c(c1)OCO2 (configuration not stated) |  | 23.1 µM (active)
Cc1oc2c(c1C(=O)N1CCOCC1)C(=O)c1ccccc1C2=O |  | 16.4 µM (active)
COc1cccc(C2c3c(ncn(-c4cccc(Br)c4)c3=N)Oc3ccc4ccccc4c32)c1 (configuration not stated) | -1.13% (inactive) | 

SMILES | activity change, negative = cytotoxicity | Potency
Cc1ccc(-c2nc(CS(=O)(=O)CC(=O)NCc3ccccc3Cl)c(C)o2)cc1 | -3.48% (inactive) | 
Cc1ccc(C)c(N2CCN(C(=O)Cn3nc(C)c4sc5ccccc5c4c3=O)CC2)c1 | -0.191% (inactive) | 
CC(=O)N1CCCc2ccc(NS(=O)(=O)c3ccc(F)cc3F)cc21 | -2.91% (inactive) | 
Cc1ccc(Nc2c(-c3ccc(N(C)C)cc3)nc3nc[nH]n23)cc1 | -28.6% (inactive) | 
CCc1ccc(NC(=O)Cn2c(=O)n(CCC(=O)NCc3ccc4c(c3)OCO4)c(=O)c3ccccc32)cc1 | -0.967% (inactive) | 
Cc1ccc(C(=O)NC2CCN(C#N)CC2)cc1 | -6.13% (inactive) | 
Cc1cc(C)c(NC(=O)Cn2c(SCC(=O)NCc3ccccc3)nc3ccccc32)c(C)c1 | -9.69% (inactive) | 
O=C(NCc1nnc(C(=O)Nc2ccc(C(F)(F)F)cc2Cl)o1)c1ccccc1 | -5.57% (inactive) | 
Cc1ccc(F)c(NC(=O)CCOc2ccccc2C)c1 | 4.07% (inactive) | 
Cc1ccc(S(=O)(=O)Nc2ccccc2CNc2c(C)n(C)n(-c3ccccc3)c2=O)cc1 | 3.84% (inactive) | 
Cc1ccc(CNC(=O)C2(C(F)(F)F)C/C(=C\CCO)CCCO2)o1 (configuration not stated) | -0.0353% (inactive) | 
C/C(=N/NC(=O)CSc1ccccn1)c1ccc([N+](=O)[O-])cc1 | -8.17% (inactive) | 
O=C1c2ccccc2C(=O)N1c1ccc(S(=O)(=O)N2CCOCC2)c2ccccc12 | 9.66% (inactive) | 
O=[S+]([O-])(c1ccc2c(c1)OCCO2)N1CCN([S+](=O)([O-])c2c(Cl)cc(Cl)cc2Br)CC1 | -1.37% (inactive) | 
N#Cc1nc(NCc2ccc(Cl)c(Cl)c2)c2ncn(CCCO)c2n1 | -7.77% (inactive) | 
N#CN1CCC(NC(=O)c2ccc(F)cc2)CC1 | 0.665% (inactive) | 
N#Cc1ccc(OC2=NS(=O)(=O)c3ccccc32)cc1 | 8.95% (inactive) | 
Cc1c(C=O)n(C)n(-c2ccccc2)c1=O | -0.443% (inactive) | 
